uPA surface inh = cell surface uPA generation inhibition; 330,000 tested, 0.31% active; cell surface uPA generation assay, qHTS; Potency, µM (top dose mostly 38.3 µM), without a hit: top-dose activity change, negative = inhibition, usual class: inhibitors; active = well fitted inhibition curve with a large enough effect; inconclusive = small, poorly fitted or top-dose-only effect; inactive = no such curve, though single readings can be large or run the other way; tested in mouse RAW 264.7 cells; note: potency is the fitted concentration of half-maximal effect; % is set by controls: 0 for no effect and ±100 for the full control effect; nearly all actives have a fitted effect of over 55% in size
PLK1 PBD inh = inhibitors of human PLK1 polo-box domain binding; P53350; Plk1 PBD binding of FITC phosphopeptide, fluorescence polarization; Potency, µM, for the others: max response, negative = inhibition, most hits filed as inhibitors; 360,000 tested, 2.8% active; AID 720504; note: potency is the fitted concentration of half-maximal effect; series mostly up to about 57 µM; % is set by controls: 0 for no effect and ±100 for the full control effect; nearly all actives have a fitted effect of over 65% in size
TSHR antagonist = human thyrotropin receptor antagonism | TSHR-expressing cells, TSH-stimulated cAMP HTRF, 2 h; active compounds read low | activity change, negative = inhibition, % at 11.5 µM | 330,000 tested, 0.2% active | P16473;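 active = activity change below a set negative limit, meaning inhibition stronger than a set level, cut at about -70% in these data; inconclusive = activity change between two set negative limits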; note: % is set by controls: 0 for no effect and ±100 for the full control effect
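Antagonism was scored as loss of TSH-driven cAMP in TSHR cells, stimulated with 4nM TSH (EC80) for 2 hours at 37 deg C and detected by homogeneous HTRF competition immunoassay.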
TSG101-PTAP inh = blocks PTAP/TSG101 interaction to inhibit HIV-1 budding; Potency, µM (top dose mostly 115 µM), for the others: at the top dose activity change, negative = inhibition, actives largely listed as inhibitors; 340,000 tested, under 10 active; Fluorescence polarization, FITC-PTAP peptide / Tsg101 binding; active = well fitted inhibition curve with a large enough effect in the main read-out, with a control signal flat, not every such curve was filed as active; inconclusive = small, poorly fitted or top-dose-only effect, or effect the other way, or a change in a side signal; inactive = no such curve, though single readings can be large or run the other way; note: potency is the fitted concentration of half-maximal effect; % of control where 0% means no effect
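Fluorescence anisotropy tracks displacement of a FITC-tagged PTAP peptide (50 nM) from the Tsg101 binding domain (10 uM), following a 20 min room-temperature incubation at pH 7.5.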
VDR inh = vitamin D3 receptor (human) inhibition; P11473; VDR-SRC2-3 peptide fluorescence polarization, 2 h; Potency, µM, for the others: max response, negative = inhibition, usual class: inhibitors; 400,000 tested, 0.93% active; AID 504847; note: potency is the fitted concentration of half-maximal effect; % is set by controls: 0 for no effect and ±100 for the full control effect
Target sequence (P11473 whole entry, looked up): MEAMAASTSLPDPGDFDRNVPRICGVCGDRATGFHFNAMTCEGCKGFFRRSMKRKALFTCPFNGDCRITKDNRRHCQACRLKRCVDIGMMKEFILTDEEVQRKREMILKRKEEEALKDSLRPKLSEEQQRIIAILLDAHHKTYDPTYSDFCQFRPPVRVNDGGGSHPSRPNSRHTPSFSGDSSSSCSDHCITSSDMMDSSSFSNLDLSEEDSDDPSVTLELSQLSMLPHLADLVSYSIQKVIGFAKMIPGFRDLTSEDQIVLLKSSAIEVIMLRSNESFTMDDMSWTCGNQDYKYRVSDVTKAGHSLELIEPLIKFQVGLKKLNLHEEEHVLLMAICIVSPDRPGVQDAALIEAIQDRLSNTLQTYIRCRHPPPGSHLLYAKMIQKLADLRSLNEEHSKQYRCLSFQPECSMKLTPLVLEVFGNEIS
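The screen uses fluorescence polarization to detect compounds that interfere with recruitment of the SRC2-3 coactivator peptide to VDR; plates are read after 2 h at room temperature.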
Starred values were filed as active, the others as inactive; ? = inconclusive; . = no result given. Shown are actives, neighbours in structure and some others; about 3.1% of the full set was active somewhere. Unless noted, calls come from the whole dose curve; as a rule, active = well fitted curve in the direction sought with a large enough effect; inconclusive = small, poorly fitted or top-dose-only effect, or another doubt; inactive = no such curve, though single readings can be large; an effect the other way counts as inactive or inconclusive.

SMILES	uPA surface inh	PLK1 PBD inh	TSHR antagonist	TSG101-PTAP inh	VDR inh
COc1cccc(-c2cnc(C(O)c3c(C)cccc3C)[nH]2)c1 (centres undefined)	.	-10.3%	.	.	.
CC(C)C[C@H](NC(=O)[C@H](CC(C)C)NC(=O)[C@H](Cc1ccccc1)NC(=O)[C@@H](N)CO)C(=O)N[C@@H](CCCN=C(N)N)C(=O)N[C@@H](CC(N)=O)C(=O)O	.	.	.	.	2.1%
Cc1ccc(NC(=O)c2ccc(CSc3nccc(C)n3)cc2)cc1	-3.2%	-5.8%	5.8	0.1%	15.8%
CCNc1ncc2ncc(=O)n(C3CC3)c2n1	.	.	.	.	2.7%
CC(C)CC1=NN2C(=N)/C(=C\c3coc4ccccc4c3=O)C(=O)N=C2S1	-19.9%	-6.9%	-8.8	?	79.4µM*
O=C(O)CN1C(=O)/C(=C\c2cccc(OCc3ccc(Cl)cc3)c2)SC1=S	8.3%	21.2µM*	-9.2	-6.1%	50.1µM*
CCOc1ccc(CCNC(=O)c2ccc(CS(=O)(=O)Cc3ccccc3Cl)o2)cc1OCC	.	.	.	.	10.9%
Cc1oc(/N=C/c2cccc3ccccc23)c(C#N)c1C	.	23.8µM*	-5.9	-5.6%	?
COc1ccc2c(c1)CCc1cnoc1-2	-1.3%	-3.2%	.	-0.1%	-13.9%
N[C@H](C(=O)O)[C@H](O)C(=O)O	.	.	3.8	.	5.4%
O=C(CCN1CCCC1)c1cccs1	0.3%	10.6µM*	23.5	-0.1%	?
C[C@@H](NC(=O)[C@@H]1Cc2ccccc2CN1C(=O)OC(C)(C)C)C(=O)NCC1CCCO1 (some centres undefined)	1.9%	-2.6%	5.3	-1.3%	0.6%
O=C(CCN1CCC(c2ccccc2)C1)c1ccccc1 (centres undefined)	.	?	17.2	-2.2%	-12.2%
CC(C)C(=O)NN(C(=O)C(C)C)c1nc2ccccc2s1	-5.8%	0.3%	-2.5	-0.5%	15.8%
Cc1ccc(F)cc1C(=O)N1CCCCC1c1cc(C(=O)NC(C)C)no1 (centres undefined)	.	-3.5%	.	.	.
CCOc1cccc(/C=N/NC(=S)Nc2ccccc2[N+](=O)[O-])c1O	6.31µM*	0.5%	-14.8	-0.2%	-13.9%
Cc1ccc(N2C(=O)C3CCCN3C2=S)cc1 (centres undefined)	-1.7%	13.4µM*	-5.4	-0.3%	14.1%
CCOc1cccc(C(=O)Nc2ccc3oc(-c4ccc(C(C)(C)C)cc4)nc3c2)c1	.	.	.	.	-13.4%
Cc1ccc(Cc2nc3ccccc3nc2SCC(=O)NCc2ccccc2Cl)cc1	.	.	.	.	9.0%
CC(C)CC(=O)Nc1nc(=S)ss1	5.3%	16.8µM*	5.8	-1.8%	?
COCCNc1nc(C)c(C(C)=O)s1	3.2%	-10.1%	0.8	-1.0%	?
N=c1n(CCN2CCCC2)c2ccccc2n1CC(O)c1ccc(Cl)c(Cl)c1 (centres undefined)	?	23.8µM*	1.5	-1.9%	12.6%
CCc1[nH]c(=O)c(C#N)c2c1CCCC2	-2.9%	-9.3%	30.0	-5.8%	-5.1%
COc1ccc(N2CCN(C(=O)Cc3ccc(OC)c(OC)c3)CC2)cc1	-1.0%	23.8µM*	12.6	1.1%	?
COC(=O)C1=C(C)N(c2cccc(OC)c2)C(=O)/C1=C\c1ccco1	-10.6%	29.9µM*	-5.0	1.8%	?
SMILES	uPA surface inh	PLK1 PBD inh	TSHR antagonist	TSG101-PTAP inh	VDR inh
O=C(CSc1nc(-c2ccccc2)nc2c1Cc1ccccc1O2)N1CCCCC1	.	.	.	.	-10.3%
COCCN(C(=S)Nc1ccc(OC)c(Cl)c1)C1CCN(C(C)C)CC1	-0.8%	13.4µM*	-3.5	-3.8%	-5.1%
Cc1ccc([C@H]2C(C(=O)O)=CC[C@@H](c3cccs3)N2S(=O)(=O)c2ccc(C)cc2)cc1	-4.2%	-20.5%	9.0	-1.4%	-3.9%
O=C(Nc1ccc2c(c1)OCCO2)c1ccccc1F	-10.0%	2.99µM*	5.0	-4.0%	-14.8%
Cc1ccc(C2NC(=S)N3C(c4ccc(C)cc4)NC(=S)N23)cc1 (centres undefined)	.	2.0%	.	.	.
O=C(N/N=C/c1cc(Cl)cc(Cl)c1O)c1ccncc1	3.16µM*	7.9%	1.3	?	-18.6%
Brc1ccc(NC(c2ccccc2)c2ccncc2)cc1 (centres undefined)	-4.7%	?	6.3	-2.3%	?
Cc1ccc(/C=C2/C(=O)N(c3ccccc3)C(=S)N2C)o1	-0.6%	-28.0%	-5.3	-2.8%	79.4µM*
Cc1cccc(CN2C(=O)CCSc3ccc(Cl)cc32)c1	-4.8%	26.7µM*	0.8	-4.7%	-17.3%
O=C(c1ccco1)N1CCN(C/C=C/c2ccccc2)CC1	5.5%	29.9µM*	-1.5	-4.8%	-10.2%
O=C(Nc1nc(-c2ccccc2)cs1)C1CCCN(S(=O)(=O)c2ccccc2)C1 (centres undefined)	-12.9%	-1.8%	-75.2*	-3.9%	-1.5%
CCCCc1ccc(NC(=S)Nc2ccc(Nc3ccc(OC)cc3)cc2)cc1	-5.6%	15µM*	-14.7	0.6%	-28.0%
Cc1ccc(NC(=O)CN(C)C(=O)CSc2ccccc2F)cc1	-1.6%	21.2µM*	-7.4	0.7%	-4.2%
CCOC(=O)C1CCN(S(=O)(=O)c2nc3nc(C)cc(C)n3n2)CC1	-0.1%	29.9µM*	-3.0	-5.8%	-6.0%
CCc1ccc(S(=O)(=O)c2cn(CC(=O)Nc3ccc(F)c(Cl)c3)c3ccccc3c2=O)cc1	.	.	.	.	-13.7%
NC(=O)c1cc(-c2csc(NCCc3ccccc3)n2)ccc1O	1.7%	29.9µM*	-6.4	-0.5%	25.8%
CON=C1C=C(C)C(=O)C(C)=C1C	5.5%	0.2%	.	-3.1%	-5.6%
Cc1cccc2c(=O)c(-c3ccc4c(c3)OCO4)c(NC(=O)c3ccco3)oc12	22.1%	23.8µM*	3.2	-4.0%	-11.9%
Fc1ccc(Nc2ncncc2-c2ccoc2)cc1	.	.	.	.	31.6µM*
C[C@H](C(=O)O)c1ccc2cc(O)ccc2c1	.	.	.	.	0.6%
COc1ccc(CNC(=O)CCNS(=O)(=O)c2ccc(Br)s2)cc1	11.6%	29.9µM*	8.3	-4.9%	-23.4%
Cc1onc(-c2ccccc2)c1C(=O)Nc1sc2c(c1C#N)CCC2	.	?	1.7	-0.6%	-11.4%
CCCN1C(=O)C2(SC(NC(C)=O)=NN2C(C)=O)c2cc(C)ccc21 (centres undefined)	3.1%	2.3%	-1.4	-2.3%	-1.8%
CC(S(=O)(=O)c1ccccc1)S(=O)(=O)c1ccccc1	.	-8.5%	.	.	.
O=C(O)CCN1C(=O)/C(=C\c2cccc(Oc3ccccc3)c2)SC1=S	7.9%	16.8µM*	-7.0	-6.5%	35.5µM*
COc1ccc(C(=O)N2CCC[C@@]3(CCN(c4ccccc4)C3)C2)cc1	.	.	.	.	56.2µM*
CCN(CC(=O)Nc1ccc(NC(C)=O)cc1)C(=O)C1(c2ccccc2)CC1	0.2%	-0.6%	2.2	1.3%	10.8%
